Positions count from the first letter of the chain named.
Key:
Test in all cases: PBM; 200 nM protein, PBS
Settings in all cases: dsDNA, one strand shown
HOXC10 [1] = molecular target: HOXC10 (Homo sapiens, UniProt Q9NYD6 254-340)
PRRX1 = PRRX1 (Homo sapiens, UniProt P54821 80-166, F113S)
HOXC10 [2] = molecular target: HOXC10 (Homo sapiens, UniProt Q9NYD6 254-340, K271E)
HOXC9 = HOXC9 (Homo sapiens, UniProt P31274 178-260, R222W)
PAX4 [3] = molecular target: T1, PAX4 (Homo sapiens, UniProt O43316 9-242, R200K)
T1 sequence: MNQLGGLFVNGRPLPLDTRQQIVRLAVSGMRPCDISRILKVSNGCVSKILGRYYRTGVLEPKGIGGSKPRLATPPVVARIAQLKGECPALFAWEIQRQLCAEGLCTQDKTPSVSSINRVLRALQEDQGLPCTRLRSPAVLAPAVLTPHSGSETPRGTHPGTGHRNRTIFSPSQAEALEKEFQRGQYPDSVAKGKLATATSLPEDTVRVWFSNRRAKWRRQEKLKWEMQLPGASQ

PAX4 [4] = molecular target: T2, PAX4 (Homo sapiens, UniProt O43316 9-242)
T2 sequence: T1 sequence with K192R

PAX4 [5] = molecular target: T3, PAX4 (Homo sapiens, UniProt O43316 9-242, R200Q)
T3 sequence: T1 sequence with K192Q

PAX4 [6] = molecular target: T4, PAX4 (Homo sapiens, UniProt O43316 9-242, F177V)
T4 sequence: T1 sequence with F169V, K192R

PAX4 [7] = molecular target: T5, PAX4 (Homo sapiens, UniProt O43316 9-242, F177Y)
T5 sequence: T1 sequence with F169Y, K192R

PROP1 [8] = molecular target: PROP1 (Homo sapiens, UniProt O75360 56-141)
PROP1 [9] = molecular target: PROP1 (Homo sapiens, UniProt O75360 56-141, R99H)
PROP1 [10] = molecular target: PROP1 (Homo sapiens, UniProt O75360 56-141, F88S)
PAX4 [11] = molecular target: T6, PAX4 (Homo sapiens, UniProt O43316 9-242, R227W)
T6 sequence: T1 sequence with K192R, R219W

ALX1 [12] = molecular target: ALX1 (Homo sapiens, UniProt Q15699 118-204, L144V)
HOXD13 [13] = molecular target: HOXD13 (Homo sapiens, UniProt P35453 263-343, T313R)
ALX1 [14] = molecular target: ALX1 (Homo sapiens, UniProt Q15699 118-204, L144R)
HOXD13 [15] = molecular target: HOXD13 (Homo sapiens, UniProt P35453 263-343)
HOXD13 [16] = molecular target: HOXD13 (Homo sapiens, UniProt P35453 263-343, T313A)
ALX1 [17] = molecular target: ALX1 (Homo sapiens, UniProt Q15699 118-204)
ALX4 [18] = molecular target: ALX4 (Homo sapiens, UniProt Q9H161 200-286)
ALX4 [19] = molecular target: ALX4 (Homo sapiens, UniProt Q9H161 200-286, Q225E)
Sequence of ALX4 (Homo sapiens, UniProt Q9H161 200-286, Q225E) (Q9H161 200-286 Q225E): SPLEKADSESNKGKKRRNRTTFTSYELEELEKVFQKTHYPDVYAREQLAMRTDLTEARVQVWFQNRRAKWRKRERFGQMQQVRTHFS

Sequence of HOXC10 (Homo sapiens, UniProt Q9NYD6 254-340, K271E) (Q9NYD6 254-340 K271E): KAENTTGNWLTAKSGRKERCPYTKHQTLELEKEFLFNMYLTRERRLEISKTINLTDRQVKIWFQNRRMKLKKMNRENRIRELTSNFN
Sequence of HOXC10 (Homo sapiens, UniProt Q9NYD6 254-340) (Q9NYD6 254-340): as the sequence (Q9NYD6 254-340 K271E) above, with E18K counted along it
Sequence of PROP1 (Homo sapiens, UniProt O75360 56-141, R99H) (O75360 56-141 R99H): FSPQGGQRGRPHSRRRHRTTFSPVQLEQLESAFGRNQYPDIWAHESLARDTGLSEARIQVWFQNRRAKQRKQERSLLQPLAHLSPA
Sequence of PROP1 (Homo sapiens, UniProt O75360 56-141, F88S) (O75360 56-141 F88S): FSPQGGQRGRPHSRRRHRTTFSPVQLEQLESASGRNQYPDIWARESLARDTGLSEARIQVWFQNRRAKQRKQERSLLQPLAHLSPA
Sequence of PROP1 (Homo sapiens, UniProt O75360 56-141) (O75360 56-141): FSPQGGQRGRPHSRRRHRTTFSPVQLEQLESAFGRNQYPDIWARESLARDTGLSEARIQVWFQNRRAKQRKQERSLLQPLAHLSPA
Sequence of ALX1 (Homo sapiens, UniProt Q15699 118-204, L144V) (Q15699 118-204 L144V): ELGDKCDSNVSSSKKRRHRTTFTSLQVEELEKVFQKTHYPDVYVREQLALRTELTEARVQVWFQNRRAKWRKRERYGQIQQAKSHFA
Sequence of PRRX1 (P54821 80-166 F113S): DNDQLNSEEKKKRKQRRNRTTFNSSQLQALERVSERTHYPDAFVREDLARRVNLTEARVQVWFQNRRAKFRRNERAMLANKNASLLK
Sequence of HOXD13 (Homo sapiens, UniProt P35453 263-343) (P35453 263-343): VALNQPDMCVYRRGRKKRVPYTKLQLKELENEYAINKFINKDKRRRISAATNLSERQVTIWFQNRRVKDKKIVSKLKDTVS
Sequence of HOXD13 (Homo sapiens, UniProt P35453 263-343, T313R) (P35453 263-343 T313R): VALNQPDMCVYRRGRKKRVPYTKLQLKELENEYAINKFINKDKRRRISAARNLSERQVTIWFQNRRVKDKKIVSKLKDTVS
Sequence of ALX4 (Homo sapiens, UniProt Q9H161 200-286) (Q9H161 200-286): as the sequence (Q9H161 200-286 Q225E) above, with E26Q counted along it
Sequence of ALX1 (Homo sapiens, UniProt Q15699 118-204) (Q15699 118-204): as the sequence (Q15699 118-204 L144V) above, with V27L counted along it
Sequence of HOXC9 (P31274 178-260 R222W): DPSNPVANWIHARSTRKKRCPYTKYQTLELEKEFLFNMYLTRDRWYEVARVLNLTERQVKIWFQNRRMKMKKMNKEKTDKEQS
Sequence of HOXD13 (Homo sapiens, UniProt P35453 263-343, T313A) (P35453 263-343 T313A): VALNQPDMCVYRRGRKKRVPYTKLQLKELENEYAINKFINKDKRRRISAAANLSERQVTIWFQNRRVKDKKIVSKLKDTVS
Sequence of ALX1 (Homo sapiens, UniProt Q15699 118-204, L144R) (Q15699 118-204 L144R): as the sequence (Q15699 118-204 L144V) above, with V27R counted along it

With TTAATAAA the binding signal (HOXC10 [1]) was 12.2 upbm affinity estimate (log intensity, higher = more binding, comparable within an allelic series), the binding signal (PRRX1) was 11 upbm affinity estimate (log intensity, higher = more binding, comparable within an allelic series) and the binding signal (HOXC10 [2]) was 11.5 upbm affinity estimate (log intensity, higher = more binding, comparable within an allelic series). For the same sequence, the binding signal (HOXC9) was 11.2 upbm affinity estimate (log intensity, higher = more binding, comparable within an allelic series).
For AAATGGTA, the binding signal (HOXC10 [1]) was 10.9 upbm affinity estimate (log intensity, higher = more binding, comparable within an allelic series).
AGCGGGGG was tested, and the binding signal (HOXC10 [1]) was 10.1 upbm affinity estimate (log intensity, higher = more binding, comparable within an allelic series), the binding signal (PAX4 [3]) was 9.03 upbm affinity estimate (log intensity, higher = more binding, comparable within an allelic series) and the binding signal (PAX4 [4]) was 9.24 upbm affinity estimate (log intensity, higher = more binding, comparable within an allelic series). The binding signal (PAX4 [5]) was 9.17 upbm affinity estimate (log intensity, higher = more binding, comparable within an allelic series), the binding signal (PAX4 [6]) was 9 upbm affinity estimate (log intensity, higher = more binding, comparable within an allelic series) and the binding signal (HOXC10 [2]) was 9.93 upbm affinity estimate (log intensity, higher = more binding, comparable within an allelic series). For the same sequence, the binding signal (PAX4 [7]) was 9.11 upbm affinity estimate (log intensity, higher = more binding, comparable within an allelic series), the binding signal (PROP1 [8]) was 6.68 upbm affinity estimate (log intensity, higher = more binding, comparable within an allelic series) and the binding signal (PROP1 [9]) was 6.47 upbm affinity estimate (log intensity, higher = more binding, comparable within an allelic series). The binding signal (PROP1 [10]) was 6.14 upbm affinity estimate (log intensity, higher = more binding, comparable within an allelic series) and the binding signal (PAX4 [11]) was 9.16 upbm affinity estimate (log intensity, higher = more binding, comparable within an allelic series).
In the case of CTCCCCCC, the binding signal (HOXC10 [1]) is reported as 9.99 upbm affinity estimate (log intensity, higher = more binding, comparable within an allelic series), the binding signal (PAX4 [3]) is reported as 9.31 upbm affinity estimate (log intensity, higher = more binding, comparable within an allelic series) and the binding signal (PAX4 [4]) is reported as 9.32 upbm affinity estimate (log intensity, higher = more binding, comparable within an allelic series). For the same sequence, the binding signal (PAX4 [5]) was 9.28 upbm affinity estimate (log intensity, higher = more binding, comparable within an allelic series), the binding signal (PAX4 [6]) was 9.04 upbm affinity estimate (log intensity, higher = more binding, comparable within an allelic series) and the binding signal (HOXC10 [2]) was 9.94 upbm affinity estimate (log intensity, higher = more binding, comparable within an allelic series). For the same sequence, the binding signal (PAX4 [7]) was 9.19 upbm affinity estimate (log intensity, higher = more binding, comparable within an allelic series), the binding signal (PROP1 [8]) was 6.67 upbm affinity estimate (log intensity, higher = more binding, comparable within an allelic series) and the binding signal (PROP1 [9]) was 6.5 upbm affinity estimate (log intensity, higher = more binding, comparable within an allelic series). The binding signal (PROP1 [10]) was 5.95 upbm affinity estimate (log intensity, higher = more binding, comparable within an allelic series) and the binding signal (PAX4 [11]) was 9.13 upbm affinity estimate (log intensity, higher = more binding, comparable within an allelic series).
With AGGGAGGC the binding signal (HOXC10 [1]) was 9.98 upbm affinity estimate (log intensity, higher = more binding, comparable within an allelic series), the binding signal (PAX4 [3]) was 9.2 upbm affinity estimate (log intensity, higher = more binding, comparable within an allelic series) and the binding signal (PAX4 [4]) was 9.2 upbm affinity estimate (log intensity, higher = more binding, comparable within an allelic series). For the same sequence, the binding signal (PAX4 [5]) was 9.17 upbm affinity estimate (log intensity, higher = more binding, comparable within an allelic series), the binding signal (PAX4 [6]) was 9.02 upbm affinity estimate (log intensity, higher = more binding, comparable within an allelic series) and the binding signal (HOXC10 [2]) was 10 upbm affinity estimate (log intensity, higher = more binding, comparable within an allelic series). The binding signal (PAX4 [7]) was 9.16 upbm affinity estimate (log intensity, higher = more binding, comparable within an allelic series) and the binding signal (PAX4 [11]) was 9.18 upbm affinity estimate (log intensity, higher = more binding, comparable within an allelic series).
With ATTTATAG the binding signal (HOXC10 [1]) was 12.2 upbm affinity estimate (log intensity, higher = more binding, comparable within an allelic series), the binding signal (ALX1 [12]) was 8.9 upbm affinity estimate (log intensity, higher = more binding, comparable within an allelic series) and the binding signal (HOXD13 [13]) was 11.1 upbm affinity estimate (log intensity, higher = more binding, comparable within an allelic series). For the same sequence, the binding signal (ALX1 [14]) was 9.04 upbm affinity estimate (log intensity, higher = more binding, comparable within an allelic series), the binding signal (HOXD13 [15]) was 12.1 upbm affinity estimate (log intensity, higher = more binding, comparable within an allelic series) and the binding signal (HOXC10 [2]) was 11.4 upbm affinity estimate (log intensity, higher = more binding, comparable within an allelic series). For the same sequence, the binding signal (HOXD13 [16]) was 11.9 upbm affinity estimate (log intensity, higher = more binding, comparable within an allelic series) and the binding signal (ALX1 [17]) was 9.11 upbm affinity estimate (log intensity, higher = more binding, comparable within an allelic series).
For ATGCATAA, the binding signal (HOXC10 [1]) was 11.2 upbm affinity estimate (log intensity, higher = more binding, comparable within an allelic series), the binding signal (ALX4 [18]) was 10.3 upbm affinity estimate (log intensity, higher = more binding, comparable within an allelic series) and the binding signal (ALX4 [19]) was 9.57 upbm affinity estimate (log intensity, higher = more binding, comparable within an allelic series). For the same sequence, the binding signal (HOXC10 [2]) was 10.9 upbm affinity estimate (log intensity, higher = more binding, comparable within an allelic series).

— article PMC11006913
